The source of these data is the supplement of paper PMC4022240.

Assay in all cases: peptide microarray binding signal (635 nm), min-max normalized on array (fraction of array maximum); higher = stronger binding
Common to all, as to conditions: peptide region: H3 1-13

In experiment [1] the target is T1, HaloTag-ATRX ADD domain (163-292).
T1 chain: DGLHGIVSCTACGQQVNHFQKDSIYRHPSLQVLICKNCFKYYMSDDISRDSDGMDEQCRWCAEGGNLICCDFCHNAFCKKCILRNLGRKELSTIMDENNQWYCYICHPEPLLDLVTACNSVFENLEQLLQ
The protocol: (§1)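 Histone 13-mer peptides were synthesized as cellulose conjugates with a C-terminal 20-atom PEG linker and printed in triplicate on nitrocellulose. The sequence given is the unmodified backbone; PTMs (Kme1/2/3, Kac, Sph/Tph, Rme/Rme2a/Rme2s, Rcit) are listed in the label and the 'peptide modifications' condition. Slides were probed at 4 °C for 1 h with biotin-labelled (HQ)5-HaloTag reader fusions (ATRX-ADD, ING2-PHD) then streptavidin-Alexa647, or with rabbit histone antibodies then anti-rabbit Alexa647. The mean 635 nm signal of the triplicate spots was scaled 0-1 between the lowest and highest values on each array.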

The target of experiment [2] is HaloTag-ING2 PHD (mouse Ing2 200-280). The protocol:
as §1

Experiment [3] has as its target anti-H3K4me3 antibody ab8580. The protocol: as §1
For experiment [4], the target named is anti-H3K9me3 antibody ab8898. The method, then:
as §1

[5] abbreviates: peptide modifications: H3R8cit H3K9me3, binder concentration: 1:2,000 dilution.
Where [6] appears, read: peptide modifications: H3R8cit H3K9me3, binder concentration: 1:10,000 dilution.
The mark [7] stands for this setting: peptide modifications: H3R8me2a H3K9me1, binder concentration: 1:2,000 dilution.
The mark [8] stands for this setting: peptide modifications: H3R8me2a H3K9me1, binder concentration: 1:10,000 dilution.
The mark [9] stands for this setting: peptide modifications: H3R8me1 H3K9me1, binder concentration: 1:2,000 dilution.
Where [10] appears, read: peptide modifications: H3R8me1 H3K9me1, binder concentration: 1:10,000 dilution.
The mark [11] stands for this setting: peptide modifications: H3R8cit, binder concentration: 1:2,000 dilution.
Setting [12] is: peptide modifications: H3R8cit, binder concentration: 1:10,000 dilution.
The mark [13] stands for this setting: peptide modifications: H3R8me1, binder concentration: 1:2,000 dilution.
Where [14] appears, read: peptide modifications: H3R8me1, binder concentration: 1:10,000 dilution.
[15] abbreviates: peptide modifications: H3R8me2a H3K9me2, binder concentration: 1:2,000 dilution.
The mark [16] stands for this setting: peptide modifications: H3R8me2a H3K9me2, binder concentration: 1:10,000 dilution.
[17] abbreviates: peptide modifications: H3R8me1 H3K9me2, binder concentration: 1:2,000 dilution.
Where [18] appears, read: peptide modifications: H3R8me1 H3K9me2, binder concentration: 1:10,000 dilution.
Where [19] appears, read: peptide modifications: H3R8me2a H3K9ac, binder concentration: 1:2,000 dilution.
Setting [20] is: peptide modifications: H3R8me2a H3K9ac, binder concentration: 1:10,000 dilution.
[21] abbreviates: peptide modifications: H3R8me1 H3K9ac, binder concentration: 1:2,000 dilution.
[22] abbreviates: peptide modifications: H3R8me1 H3K9ac, binder concentration: 1:10,000 dilution.
Setting [23] is: peptide modifications: H3R8me1 H3K9me3, binder concentration: 1:2,000 dilution.
The mark [24] stands for this setting: peptide modifications: H3R8me1 H3K9me3, binder concentration: 1:10,000 dilution.

± gives the standard deviation.

In the case of ARTKQTARKSTGG [H3 1-13 A R T K Q T A Rcit Kme3 S T G G], the “peptide microarray binding signal” value came out at 0.325 ± 0.047 in experiment [1] (peptide modifications: H3R8cit H3K9me3, binder concentration: 50 nM); 0.387 ± 0.024 in experiment [1] (peptide modifications: H3R8cit H3K9me3, binder concentration: 500 nM); 0.0423 ± 0.0029 in experiment [2] (peptide modifications: H3R8cit H3K9me3, binder concentration: 10 nM); 0.055 ± 0.0029 in experiment [2] (peptide modifications: H3R8cit H3K9me3, binder concentration: 100 nM); 0.0234 ± 0.008 in experiment [3] (setting [5]); 0.0152 ± 0.0012 in experiment [3] (setting [6]). The “peptide microarray binding signal” value came out at 0.331 ± 0.019 in experiment [4] (setting [5]) and 0.296 ± 0.055 in experiment [4] (setting [6]).

Turning to ARTKQTARKSTGG [H3 1-13 A R T K Q T A Rme2a Kme S T G G], the “peptide microarray binding signal” value came to 0.0352 ± 0.0011 in experiment [1] (peptide modifications: H3R8me2a H3K9me1, binder concentration: 50 nM); 0.0882 ± 0.0059 in experiment [1] (peptide modifications: H3R8me2a H3K9me1, binder concentration: 500 nM); 0.033 ± 0.0066 in experiment [2] (peptide modifications: H3R8me2a H3K9me1, binder concentration: 10 nM); 0.0721 ± 0.0073 in experiment [2] (peptide modifications: H3R8me2a H3K9me1, binder concentration: 100 nM); 0.00366 ± 0.00063 in experiment [3] (setting [7]); 0.00114 ± 3e-05 in experiment [3] (setting [8]). Besides, the entries for the “peptide microarray binding signal” value in experiment [4] (setting [7]) and in experiment [4] (setting [8]) were 0.00186 ± 0.00023 and 0.00208 ± 7.7e-05, respectively.

ARTKQTARKSTGG [H3 1-13 A R T K Q T A Rme Kme S T G G]: the “peptide microarray binding signal” value in experiment [1] (peptide modifications: H3R8me1 H3K9me1, binder concentration: 50 nM) amounted to 0.0189 ± 0.0012; in experiment [1] (peptide modifications: H3R8me1 H3K9me1, binder concentration: 500 nM) it was 0.0502 ± 0.0023; in experiment [2] (peptide modifications: H3R8me1 H3K9me1, binder concentration: 10 nM), 0.0183 ± 0.0025; in experiment [2] (peptide modifications: H3R8me1 H3K9me1, binder concentration: 100 nM), 0.0398 ± 0.0084; in experiment [3] (setting [9]), 0.00206 ± 9e-05; in experiment [3] (setting [10]) it was 0.00108 ± 5e-05. Moreover, the “peptide microarray binding signal” value amounted to 0.00319 ± 0.00084 in experiment [4] (setting [9]) and 0.00202 ± 3.2e-05 in experiment [4] (setting [10]).

Regarding ARTKQTARKSTGG [H3 1-13 A R T K Q T A Rcit K S T G G], the “peptide microarray binding signal” value in experiment [1] (peptide modifications: H3R8cit, binder concentration: 50 nM) worked out at 0.00727 ± 0.00022; in experiment [1] (peptide modifications: H3R8cit, binder concentration: 500 nM), 0.0196 ± 0.0019; in experiment [2] (peptide modifications: H3R8cit, binder concentration: 10 nM), 0.0125 ± 0.004; in experiment [2] (peptide modifications: H3R8cit, binder concentration: 100 nM) it was 0.0291 ± 0.013; in experiment [3] (setting [11]) it was 0.000359 ± 9.7e-06; in experiment [3] (setting [12]), 0.000456 ± 9.9e-06. Also, the “peptide microarray binding signal” value is 0.000785 ± 7.6e-05 in experiment [4] (setting [11]) and 0.000404 ± 4.4e-06 in experiment [4] (setting [12]).

As to ARTKQTARKSTGG [H3 1-13 A R T K Q T A Rme K S T G G], the “peptide microarray binding signal” value in experiment [1] (peptide modifications: H3R8me1, binder concentration: 50 nM) turned out to be 0.00875 ± 0.0009; in experiment [1] (peptide modifications: H3R8me1, binder concentration: 500 nM) it was 0.0184 ± 0.00056; in experiment [2] (peptide modifications: H3R8me1, binder concentration: 10 nM), 0.005013 ± 5e-05; in experiment [2] (peptide modifications: H3R8me1, binder concentration: 100 nM) it was 0.0155 ± 0.0047; in experiment [3] (setting [13]) it was 0.000717 ± 4.6e-05; in experiment [3] (setting [14]) it was 0.000685 ± 2.6e-05. Further, the “peptide microarray binding signal” value in experiment [4] (setting [13]) is 0.00071 ± 4.4e-05; in experiment [4] (setting [14]), 0.000519 ± 5.6e-06.

In the case of ARTKQTARKSTGG [H3 1-13 A R T K Q T A Rme2a Kme2 S T G G], the “peptide microarray binding signal” value in experiment [1] (peptide modifications: H3R8me2a H3K9me2, binder concentration: 50 nM) worked out at 0.0425 ± 0.0031; in experiment [1] (peptide modifications: H3R8me2a H3K9me2, binder concentration: 500 nM), 0.0913 ± 0.0063; in experiment [2] (peptide modifications: H3R8me2a H3K9me2, binder concentration: 10 nM) it was 0.044 ± 0.0014; in experiment [2] (peptide modifications: H3R8me2a H3K9me2, binder concentration: 100 nM) it was 0.06 ± 0.0041; in experiment [3] (setting [15]) it was 0.00357 ± 0.00013; in experiment [3] (setting [16]), 0.00314 ± 4.6e-05. Also, the figures for the “peptide microarray binding signal” value in experiment [4] (setting [15]) and in experiment [4] (setting [16]) were 0.00355 ± 0.00032 and 0.00334 ± 0.00031, respectively.

Consider ARTKQTARKSTGG [H3 1-13 A R T K Q T A Rme Kme2 S T G G], for which the “peptide microarray binding signal” value in experiment [1] (peptide modifications: H3R8me1 H3K9me2, binder concentration: 50 nM) stood at 0.0149 ± 0.00099; in experiment [1] (peptide modifications: H3R8me1 H3K9me2, binder concentration: 500 nM), 0.0405 ± 0.00097; in experiment [2] (peptide modifications: H3R8me1 H3K9me2, binder concentration: 10 nM) it was 0.0115 ± 0.00013; in experiment [2] (peptide modifications: H3R8me1 H3K9me2, binder concentration: 100 nM) it was 0.0224 ± 0.00044; in experiment [3] (setting [17]), 0.00179 ± 7.7e-05; in experiment [3] (setting [18]) it was 0.00108 ± 5.7e-05. Besides, the “peptide microarray binding signal” value in experiment [4] (setting [17]) is 0.00208 ± 0.00038; in experiment [4] (setting [18]) it was 0.0019 ± 6.5e-05.

Take ARTKQTARKSTGG [H3 1-13 A R T K Q T A Rme2a Kac S T G G]: the “peptide microarray binding signal” value turned out to be 0.0172 ± 0.00041 in experiment [1] (peptide modifications: H3R8me2a H3K9ac, binder concentration: 50 nM); 0.0506 ± 0.0025 in experiment [1] (peptide modifications: H3R8me2a H3K9ac, binder concentration: 500 nM); 0.0458 ± 0.0028 in experiment [2] (peptide modifications: H3R8me2a H3K9ac, binder concentration: 10 nM); 0.0544 ± 0.012 in experiment [2] (peptide modifications: H3R8me2a H3K9ac, binder concentration: 100 nM); 0.00338 ± 0.00042 in experiment [3] (setting [19]); 0.00285 ± 0.00048 in experiment [3] (setting [20]). Further, the “peptide microarray binding signal” value is 0.00364 ± 0.00047 in experiment [4] (setting [19]) and 0.00179 ± 4.5e-05 in experiment [4] (setting [20]).

In the case of ARTKQTARKSTGG [H3 1-13 A R T K Q T A Rme Kac S T G G], the “peptide microarray binding signal” value in experiment [1] (peptide modifications: H3R8me1 H3K9ac, binder concentration: 50 nM) turned out to be 0.00721 ± 8e-05; in experiment [1] (peptide modifications: H3R8me1 H3K9ac, binder concentration: 500 nM), 0.0187 ± 0.0017; in experiment [2] (peptide modifications: H3R8me1 H3K9ac, binder concentration: 10 nM), 0.0141 ± 0.00051; in experiment [2] (peptide modifications: H3R8me1 H3K9ac, binder concentration: 100 nM), 0.0352 ± 0.0065; in experiment [3] (setting [21]) it was 0.00179 ± 0.00022; in experiment [3] (setting [22]) it was 0.000628 ± 6.7e-06. Further, the “peptide microarray binding signal” value in experiment [4] (setting [21]) worked out at 0.00122 ± 4.2e-05; in experiment [4] (setting [22]), 0.000807 ± 1.5e-05.

As to ARTKQTARKSTGG [H3 1-13 A R T K Q T A Rme Kme3 S T G G], the “peptide microarray binding signal” value amounted to 0.398 ± 0.0051 in experiment [1] (peptide modifications: H3R8me1 H3K9me3, binder concentration: 50 nM); 0.396 ± 0.0076 in experiment [1] (peptide modifications: H3R8me1 H3K9me3, binder concentration: 500 nM); 0.0338 ± 0.011 in experiment [2] (peptide modifications: H3R8me1 H3K9me3, binder concentration: 10 nM); 0.0759 ± 0.034 in experiment [2] (peptide modifications: H3R8me1 H3K9me3, binder concentration: 100 nM); 0.0426 ± 0.012 in experiment [3] (setting [23]); 0.0253 ± 0.013 in experiment [3] (setting [24]). Moreover, the “peptide microarray binding signal” value in experiment [4] (setting [23]) amounted to 0.258 ± 0.015; in experiment [4] (setting [24]), 0.171 ± 0.017.
